CCT modulator: cytosolic chaperonin activity modulation | activity change, % (no concentration beside the values), hits read low | AID 651819 | hit rate 0.3% among 360,000 | purified chaperonin ATPase assay, HTRF ADP detection, 30 min; in the data active = activity change below about -30%
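TRiC (40 or 20 nM final, by batch activity) in 30 mM Tris pH 7.4, 100 mM KCl, 5 mM MgCl2, 1 mM DTT was treated with compound at 76 uM single dose, then 10 uM ATP, 30 min at 37 °C. ADP was read by HTRF Transcreener.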
GLP1R cytotox: cytotoxic in the GLP-1 receptor inverse agonist counter-screen | HEK293 cAMP-luciferase reporter cells, luminescence, 24 h | Potency, µM (top dose mostly 38.3 µM), most hits filed as inhibitors | hit rate 0.13% among 410,000;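 note: loss of luciferase light is scored as toxicity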
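Seeding density was 200 cells/uL; after overnight-length (12 h) culture, 23 nL compounds went on for 24 h at 37 °C. Readout used a luciferase detection reagent, luminescence taken after 12 min at room temperature.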
GLP1R ag: activates the human GLP-1 receptor; Potency, µM (titrated, usually from 45.6 µM), most hits filed as activators; hit rate 0.007% among 380,000; AID 624172; P43220; HEK293 GLP-1R CRE-luciferase, luminescence, 4-6 h; cells express a hypersensitive GLP-1R form
Target sequence (P43220 whole entry, looked up): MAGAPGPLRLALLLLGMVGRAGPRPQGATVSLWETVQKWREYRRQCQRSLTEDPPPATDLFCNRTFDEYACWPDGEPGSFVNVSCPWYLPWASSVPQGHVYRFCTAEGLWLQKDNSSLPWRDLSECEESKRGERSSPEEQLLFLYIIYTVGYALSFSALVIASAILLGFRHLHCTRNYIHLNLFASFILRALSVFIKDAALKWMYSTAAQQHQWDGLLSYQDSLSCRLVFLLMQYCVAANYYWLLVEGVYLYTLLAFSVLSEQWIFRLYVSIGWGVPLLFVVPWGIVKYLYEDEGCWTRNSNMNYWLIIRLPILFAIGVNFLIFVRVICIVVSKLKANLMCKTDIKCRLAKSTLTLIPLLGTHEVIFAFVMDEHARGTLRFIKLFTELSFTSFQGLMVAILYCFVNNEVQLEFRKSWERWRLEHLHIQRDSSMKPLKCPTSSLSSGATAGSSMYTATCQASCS
GLP-1R inv ag: inverse agonists of human GLP-1 receptor. P43220. HEK293 GLP-1R CRE-luciferase, luminescence, 24 h; GLP-1R form is constitutively active. Potency, µM (doses to about 38.3 µM), hits mostly inhibitors. hit rate 1.6% among 410,000; note: nearly all actives have a fitted effect of over 55% in size
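Assay principle: reduced luminescence from a cAMP-responsive reporter in HEK293 cells co-expressing a constitutively active GLP-1R. Conditions: 24 hr compound incubation, 37 deg C, 5% CO2.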
Mm-Cpn inhibitor: blocks the Methanococcus maripaludis chaperonin Mm-Cpn; purified Mm-Cpn ATPase, ADP Transcreener TR-FRET; hit rate 0.031% among 330,000; Potency, µM (top dose mostly 76.9 µM), hits mostly inhibitors; note: nearly all actives have a fitted effect of over 80% in size
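Quantitative HTS used 25 nM Mm-CPN and 10 uM ATP in magnesium/KCl Tris buffer, pH 7.4, with 1 mM DTT. Hydrolysis ran 30 min at 37°C; ADP was read by HTRF.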
uPA generation: blocks generation of uPA at the cell surface. hit rate 0.31% among 330,000. AID 540303. cell surface uPA generation assay, qHTS. Potency, µM (highest dose often 38.3 µM), usual class: inhibitors; active = well fitted inhibition curve with a large enough effect; inconclusive = small, poorly fitted or top-dose-only effect; inactive = no such curve, though single readings can be large or run the other way; tested in mouse RAW 264.7 cells; note: nearly all actives have a fitted effect of over 55% in size
Each line names hits and unclear results; the compound was inactive in the other large screens. Shown are actives, neighbours in structure and some others; about 2.2% of the full set was active somewhere. Unless noted, calls come from the whole dose curve; as a rule, active = well fitted curve in the direction sought with a large enough effect; inconclusive = small, poorly fitted or top-dose-only effect, or another doubt; inactive = no such curve, though single readings can be large; an effect the other way counts as inactive or inconclusive.

CCOC(=O)N1CCC(NC(=S)Nc2ccc3nc(N4CCN(CC)CC4)cc(C)c3c2)CC1	GLP1R cytotox inconclusive, GLP-1R inv ag 8.9µM
CN(C)C(=S)NC(C)(C)C	Mm-Cpn inhibitor 44.7µM
O=C(CCCN1C(=O)/C(=C/c2ccccc2Cl)SC1=S)N1CCCC1	GLP1R cytotox inconclusive, GLP-1R inv ag 10µM, uPA generation inconclusive
COc1ccc(-c2nc(Cn3c(SCc4cccc(F)c4)nc4ccncc43)c(C)o2)cc1OC	GLP-1R inv ag inconclusive
COc1cc(OC)c(OC)cc1/C=C1/Cc2ccccc2C1=O	none
CCN(CC)CCN1C(=O)c2ccccc2NC1c1ccc(Br)cc1 (centres undefined)	GLP-1R inv ag 10µM
CCc1ccc(/C=C2\SC(=S)N(CCCC(=O)NCCCN3CCOCC3)C2=O)cc1	GLP-1R inv ag inconclusive (no result: Mm-Cpn inhibitor, uPA generation)
Cc1ccc(C(OCC(O)CNCc2ccc(F)cc2)c2ccccc2)cc1 (centres undefined)	GLP1R cytotox inconclusive, GLP-1R inv ag 5.6µM
CCN(C(=O)c1ccccc1F)c1nc(-c2ccc(OC)cc2)cs1	GLP-1R inv ag inconclusive
COc1ccc(C(OCC(O)CNC(C)c2ccccc2)c2ccc(OC)cc2)cc1 (centres undefined)	GLP1R cytotox inconclusive, GLP-1R inv ag 10µM
Cc1c(-c2ccccc2)n(-c2ccccc2O)c2nc3c(c(=O)n(C)c(=O)n3C)n12	none (no result: CCT modulator, Mm-Cpn inhibitor, uPA generation)
CN(CC(=O)Nc1ccccc1Cl)C(=O)c1cc(C2CC2)nn1-c1ccccc1	CCT modulator -30.9, GLP-1R inv ag inconclusive
Cc1ccc(CNC(=O)CCCN2C(=O)CCn3nc(-c4cn(C)c5ccccc45)cc32)cc1	none (no result: CCT modulator, GLP1R ag, Mm-Cpn inhibitor, uPA generation)
O=C(/C=C/c1ccc([N+](=O)[O-])cc1)Nc1ncc([N+](=O)[O-])s1	GLP1R cytotox inconclusive, GLP-1R inv ag 13µM, uPA generation inconclusive
COc1ccc(/C=C/c2ccc3cccc(O)c3n2)c(OC)c1OC	GLP-1R inv ag 2.51µM
Cc1ccc(/C=N/NC(=O)c2ccc3ccccc3c2)s1	uPA generation 4.5µM
CCCN(CCC)C(=O)CSc1nnc2cc(C)c3ccccc3n12	none (no result: CCT modulator, GLP1R ag, Mm-Cpn inhibitor, uPA generation)
CC(C)Cc1ccc(CN2CCCC(NC(=O)c3ccnn3C)C2)cc1 (centres undefined)	GLP-1R inv ag inconclusive
CCCCCCCNC(=O)CN1N=C(c2ccc(C)cc2)CCC1=O	GLP-1R inv ag inconclusive
COc1ccc(-c2cc(=S)ss2)cc1	none (no result: CCT modulator, GLP1R cytotox, GLP-1R inv ag, Mm-Cpn inhibitor, uPA generation)
O=C(CCCN1C(=O)/C(=C/c2ccccc2)SC1=S)N1CCOCC1	GLP1R cytotox inconclusive, GLP-1R inv ag 8.9µM
CCN(CC)CCNC(=S)Nc1ccc2nc(N3CCN(CC)CC3)cc(C)c2c1	GLP1R cytotox inconclusive, GLP-1R inv ag 2.5µM
Cc1ccc2c(c1)C(c1ccccc1)N(C(=O)c1ccc(Br)o1)CC(=O)N2 (centres undefined)	GLP-1R inv ag inconclusive
O=C(OCc1nnc(-c2ccccc2)o1)c1cn(-c2ccccc2)nc1-c1ccccc1	GLP-1R inv ag 13µM
COc1ccc(-c2ccc3c(c2)S(=O)(=O)c2cccc(C(=O)N4CCN(c5ccccn5)CC4)c2C3=O)cc1OC	CCT modulator -32 (no result: Mm-Cpn inhibitor, uPA generation)
Cc1ccc(-c2nnc(SCC(=O)Nc3ccccc3F)o2)cc1	GLP-1R inv ag 2.2µM, uPA generation 8.9µM
COc1ccccc1C(=O)Nc1ccc2c(c1)nc(CCNC(=O)c1ccccc1)n2C	GLP1R cytotox 10µM, GLP-1R inv ag inconclusive
COc1ccc(C(=O)Nc2nnc(SCc3cc(=O)n4cccc(C)c4n3)s2)cc1	none (no result: CCT modulator, GLP1R ag, Mm-Cpn inhibitor, uPA generation)
C/C(=N\NC(=O)CN(c1ccccc1)S(C)(=O)=O)c1ccccc1O	GLP-1R inv ag 5µM
Cn1c(NCc2ccccc2F)nc2ccccc21	none (no result: CCT modulator, GLP1R ag, Mm-Cpn inhibitor, uPA generation)
O=C(CC(c1cccs1)N1Cc2ccccc2C1=O)Nc1ccccc1 (centres undefined)	none (no result: CCT modulator, Mm-Cpn inhibitor, uPA generation)
COC(=O)c1ccc(C(=O)OC)c(NC(=O)c2ccc(-c3ccccc3)s2)c1	none (no result: CCT modulator, GLP1R ag, Mm-Cpn inhibitor, uPA generation)
O=C(Cc1ccc(Cl)cc1)Nc1ccc(-c2nnc(-c3ccco3)o2)cc1	GLP1R cytotox inconclusive, GLP-1R inv ag 10µM
O=C(OCc1nnc(-c2ccccc2)o1)c1ccccc1	none
CCN(Cc1ccccc1)C(=O)c1cc(-c2ccccc2)n[nH]1	none (no result: CCT modulator, GLP1R ag, Mm-Cpn inhibitor, uPA generation)
CNC(=O)c1ccc(Nc2nnc(-c3ccc(C)c(S(=O)(=O)N4CCOCC4)c3)c3ccccc23)cc1	none (no result: CCT modulator, GLP1R ag, Mm-Cpn inhibitor, uPA generation)
Cc1oc(-c2cccc(Cl)c2)nc1CSc1nncn2c1cc1occc12	none (no result: CCT modulator, GLP1R ag, Mm-Cpn inhibitor, uPA generation)
CC1CN(C(=O)CCC(=O)NCc2ccccc2)c2cc(Cl)ccc2O1 (centres undefined)	GLP-1R inv ag 10µM
Cc1oc(-c2ccccc2F)nc1CN1CCC(C(=O)NCCC2=CCCCC2)CC1	CCT modulator -52
Cc1ccccc1C(=O)Nc1nnc2n1CCS2	none (no result: CCT modulator, Mm-Cpn inhibitor, uPA generation)
